# A selection: hits, their analogues and other compounds. The true share with any hit is near 31%.
# CYP2C9 activ: CYP2C9 (human) activation; hit rate 1.4% among 96,000; recombinant CYP2C9, luciferin-H conversion, luminescence; hits give high values; factor 1 = untreated enzyme, 0 = blocked; activation factor at 5 µM;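 active means activation factor of 2 or more for CYP2C9 at a 5 µM dose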;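 further: 0 = sulfaphenazole-blocked wells and 1 = vehicle-only wells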
# CYP2C19 inhib: inhibitors of human CYP2C19 | CYP2C19 Supersomes, luciferin-H EGE luminescence, 30 min | inhibition, % at 5 µM | hit rate 21% among 96,000 | AID 778;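 active means CYP2C19 inhibition above a set limit at 5 µM in the primary screen, cut at about 50% in these data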;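 further: plate controls were negative control wells for no effect and 2.5 mM tranylcypromine positive control for full effect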
# Target sequence (P33261 whole entry, looked up): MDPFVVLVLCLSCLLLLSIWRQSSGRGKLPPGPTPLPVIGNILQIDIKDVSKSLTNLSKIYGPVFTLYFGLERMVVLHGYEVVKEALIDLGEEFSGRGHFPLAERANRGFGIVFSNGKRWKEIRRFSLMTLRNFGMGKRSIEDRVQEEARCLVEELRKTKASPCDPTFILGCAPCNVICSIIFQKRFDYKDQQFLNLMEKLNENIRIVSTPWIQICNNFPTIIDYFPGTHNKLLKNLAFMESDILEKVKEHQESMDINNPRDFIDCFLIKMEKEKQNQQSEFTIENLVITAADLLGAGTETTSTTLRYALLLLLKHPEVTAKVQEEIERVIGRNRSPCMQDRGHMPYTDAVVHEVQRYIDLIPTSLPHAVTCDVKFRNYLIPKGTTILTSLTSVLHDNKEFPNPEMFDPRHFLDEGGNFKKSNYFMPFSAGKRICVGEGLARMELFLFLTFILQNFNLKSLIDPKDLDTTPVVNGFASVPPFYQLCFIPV
# CYP2C9 inh: inhibitors of human CYP2C9; hit rate 20% among 96,000; P11712; AID 777; CYP2C9 Supersomes, luciferin-H conversion, luminescence; inhibition, % at 5 µM;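 active means blocking of liver enzyme CYP2C9 beyond about 50% at 5 µM, limit read from the data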
# CYP2C19 act: activators of human cytochrome P450 2C19; P33261; recombinant CYP2C19, luciferin-H EGE luminescence; hits give high values; 0 = fully inhibited enzyme, 1 = untreated enzyme; activation factor at 5 µM; 96,000 tested, under 10 active; AID 1025;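 active means activation factor of at least 2 at 5 µM in the primary screen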;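 further: 0 = wells with 2.5 mM tranylcypromine and 1 = vehicle-only wells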
# PLAP act: human PLAP activation | P05187 | purified PLAP enzyme, luminescent substrate read-out; hits give high values | activation fold at 20 µM | hit rate 1.2% among 96,000 | AID 696; in the data active means activation fold above about 2
# * = called active by the depositor.
SMILES,CYP2C9 activ,CYP2C19 inhib,CYP2C9 inh,CYP2C19 act,PLAP act
COc1ccc(C(=O)CSc2nnc(-c3ccco3)n2C)cc1,1,25,-5,0.8,0.8
COc1cc(NC(=O)c2ccco2)c(C(=O)OCC(=O)Nc2ncc(Cl)cc2Cl)cc1OC,0.9,4,9,1,0.9
[O-]/[N+](=C\c1ccc(F)cc1)c1ccccc1,1,32,-3,0.7,0.8
Cc1cc(C)nc(SCc2nnc(SCC(=O)Nc3ccc(Cl)c(C(F)(F)F)c3)o2)n1,0.8,47,24,0.5,1.2
Cc1ccc2c(n1)sc1c(-c3ccccc3)c(C#N)c(N)nc12,0.9,-10,12,1.1,1.1
Cn1c(=O)c2c(nc(SCc3cc4c(cc3Cl)OCO4)n2C)n(C)c1=O,1.1,14,-10,0.9,1
COc1cc(/C=C2/S/C(=N/S(=O)(=O)c3ccccc3)NC2=O)c([N+](=O)[O-])cc1OC,0,7,99*,0.9,1.7
COc1cccc(NC(=O)CSc2nnc(-c3cc(-c4ccccn4)nc4ccccc34)o2)c1,0.8,7,18,0.9,1.3
Cc1ccc(S(=O)(=O)NCC(=O)OCN2C(=O)c3ccccc3C2=O)cc1,1.1,-2,-11,1,0.8
CCOc1ccc2nc(NC(NC(=O)CC)(C(=O)OC)C(F)(F)F)sc2c1 (stereo unspecified),0.6,70*,44,0.3,1.6
CCOC(=O)c1cc2c(C)n(-c3ccc(N(C)C)cc3)c(C)c2cc(C(=O)OCC)c1=O,0.7,50*,33,0.5,0.9
CCCSCCCNC(=O)Cn1cc2c(n1)CCCCC2,0.8,9,18,0.9,1
CN(C)CCNc1oc(-c2ccccc2F)nc1C#N,1,-1,3,1,0.9
O=c1/c(=C\c2ccc(O)cc2)sc2n1C(c1ccccc1)C(c1ccccc1)=NN=2 (stereo unspecified),0.4,24,56*,0.8,1
COc1ccc(CCC(=O)Nc2ccc3c(c2)OCCO3)cc1,0.7,6,32,0.9,1.1
CCCCCCOC1(c2ccccc2)OC(=O)c2ccccc21 (stereo unspecified),0.4,56*,62*,0.4,0.8
Cc1ccsc1-c1nc(CSCC(=O)NCc2ccc3c(c2)OCO3)c(C)o1,0.2,46,79*,0.5,1.1
CC(C)NS(=O)(=O)c1ccc(CCC(=O)NCc2ccco2)cc1,0.8,30,20,0.7,1.1
CCn1c2ccccc2c2nnc(SCCCn3c(=O)[nH]c4ccccc43)nc21,0.1,78*,88*,0.2,1.4
O=C(NNC(=S)Nc1ccccc1)c1ccco1,1.1,0,-5,1,1.6
COc1ccc2c3c(c(=O)oc2c1OCC(N)=O)CCCC3,2.5*,11,-145,0.9,1
COc1ccc(CCNC(=O)Cn2c(=O)cnc3ccccc32)cc1,0.9,39,7,0.6,0.9
CCOc1ccccc1Nc1nc(-c2sc(NC(=O)c3ccc([N+](=O)[O-])cc3)nc2C)cs1,0.7,41,34,0.6,1
C=CCn1c(SCC(=O)c2ccc(NS(=O)(=O)c3ccccc3)cc2)nnc1-c1cccs1,0,58*,97*,0.4,1.4
CCC(C)(C)NC(=O)C(c1ccc(C)cc1)N(Cc1ccco1)C(=O)CCC(=O)Nc1nccs1 (stereo unspecified),0.9,-6,8,1.1,0.9
SMILES,CYP2C9 activ,CYP2C19 inhib,CYP2C9 inh,CYP2C19 act,PLAP act
Cc1ccc(C)c(N(C(=O)Cc2cccs2)C(C(=O)NC2CCCC2)c2ccc(C)o2)c1 (stereo unspecified),0.3,-7,73*,1.1,0.9
O=C(NCN1CCc2ccccc2C1)c1cnccn1,1.2,-2,-20,1,1
COc1ccc(OCCSc2n[nH]c(N)n2)cc1,0.8,45,25,0.5,2.6*
C=CCOc1ccc2c(c1)C(=NO)c1cc(OCC=C)ccc1-2,0.2,33,82*,0.7,0.6
CC1=NN(c2ccc(C)c(C)c2)C(=O)C1C(c1cccc(O)c1)C1C(=O)N(c2ccc(C)c(C)c2)N=C1C (stereo unspecified),0.4,24,61*,0.8,1.2
Nc1sc2c(c1C(=O)NC1CCS(=O)(=O)C1)CCC2 (stereo unspecified),0.6,5,36,1,2.3*
c1cc2[nH]snc2c2nc(C3CC3)nc12,0.9,26,8,0.7,1
C=C(C)C(=O)OC1(C(F)(F)F)Oc2cc(C)ccc2NC1=O (stereo unspecified),0.6,63*,39,0.4,1.1
O=C(Nc1ccc(S(=O)(=O)N2CCCCC2)cc1)c1ccncc1,0,99*,98*,0,1.1
O=C(OCC#CCSc1nnc(-c2cccc3ccccc23)o1)c1cccs1,2*,27,-96,0.7,0.8
O=C(CCc1nc2ccccc2[nH]1)Nc1ccccc1,0.7,62*,33,0.4,0.9
CCCNS(=O)(=O)c1ccc(OCC(=O)NCCC2=CCCCC2)cc1,0.6,34,39,0.7,0.9
OCCNc1nc(OCC(F)(F)F)nc(N2CCN(C34CC5CC(CC(C5)C3)C4)CC2)n1,0.8,-7,23,1.1,0.9
CCCOc1ccc(S(=O)(=O)NCc2ccc(OC)cc2)cc1,0.8,58*,23,0.4,0.7
COc1ccc2c(c1)C1(Nc3ccccc3C(=O)N1c1ccccc1)C(=O)N2 (stereo unspecified),0.1,27,87*,0.7,1.1
Cc1ccc(OCCN2C(=O)OC(C)(C)C2(C)O)cc1 (stereo unspecified),0.9,37,10,0.6,1
CCCCCCC(=O)N1CCC(c2nc3c(nnn3Cc3ccccc3Cl)c(=O)[nH]2)CC1,0.1,15,93*,0.8,1.6
COc1cc(C(=O)N(Cc2cccc(Cl)c2)C2CCS(=O)(=O)C2)cc(OC)c1OC (stereo unspecified),0.9,-10,12,1.1,1.6
Cc1nn(C(=O)c2cccc([N+](=O)[O-])c2)c(C)c1Sc1ccccc1,0.9,21,9,0.8,1.2
O=C1COc2ccc(C(=O)CSc3nnc(Cc4cccs4)n3-c3ccccc3)cc2N1,0.2,15,85*,0.9,1.6
O=C(COc1cccc2ccccc12)N1CCN(c2ccccn2)CC1,2.3*,95*,-125,0,1.5
O=C(/C=C/c1ccccc1)Nn1cnnc1,0.5,53*,54*,0.5,1
CCOc1ccc(C(=S)NC2CCCCC2)cc1OC,1,13,0,0.9,1
O=C(NCCc1c[nH]c2ccccc12)C1CCC(Cn2c(=S)[nH]c3ccccc3c2=O)CC1 (stereo unspecified),0,100*,98*,0,1.8
COc1cc(OC)cc(C(=O)Nc2ccccc2C(=O)N2CCCC2)c1,1.1,3,-5,1,1.2
Nc1cc(C(=O)O)ccc1Nc1ccc(F)c(F)c1,1.1,2,-10,1,1.2
CN1/C(=C/C=N/n2cnnc2)C(C)(C)c2ccccc21,0.6,92*,36,0.1,0.8

# Screening results as filed in PubChem BioAssay.
